TMEM16A act: TMEM16A chloride channel activators or potentiators, primary screen, cell-based, HTS; AID 623877, 2012; HEK293 TMEM16A/YFP-H148Q/I152L, iodide quench fluorescence; stronger effect = lower value; hit rate 0.3% among 340,000; Anoctamin-1 (Mus musculus), Q8BHY3; B-score at 10 µM;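 active means fluorescence-ratio B-score plate-corrected deviation score at least 3 library SD below zero, with starting fluorescence score within 5 deviations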;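 further: channel opened by trigger with iodide after compound preincubation; score built on the fluorescence ratio of max minus min over baseline; more negative score means more quench and so TMEM16A activation or potentiation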
Kir21 inh: inhibitors of mouse Kir2.1 inward-rectifier potassium channel; Inward rectifier potassium channel 2 (Mus musculus), P35561; HEK293-Kir2.1, FluxOR thallium flux fluorescence; stronger effect = lower value; B-score at 10 µM; hit rate 0.85% among 310,000; AID 1672, 2009;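 active means fluorescence ratio B-score at or below minus 3 SD of library scores, with starting-brightness B-score within 2 SD, cut at about -4.2 in these data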;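 further: channel flux triggered by added potassium and thallium sulfate stimulus; B-score of peak minus minimum fluorescence over baseline after thallium stimulus; more negative B-score means stronger Kir2.1 block with less thallium influx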
Target sequence (P35561 whole entry, looked up): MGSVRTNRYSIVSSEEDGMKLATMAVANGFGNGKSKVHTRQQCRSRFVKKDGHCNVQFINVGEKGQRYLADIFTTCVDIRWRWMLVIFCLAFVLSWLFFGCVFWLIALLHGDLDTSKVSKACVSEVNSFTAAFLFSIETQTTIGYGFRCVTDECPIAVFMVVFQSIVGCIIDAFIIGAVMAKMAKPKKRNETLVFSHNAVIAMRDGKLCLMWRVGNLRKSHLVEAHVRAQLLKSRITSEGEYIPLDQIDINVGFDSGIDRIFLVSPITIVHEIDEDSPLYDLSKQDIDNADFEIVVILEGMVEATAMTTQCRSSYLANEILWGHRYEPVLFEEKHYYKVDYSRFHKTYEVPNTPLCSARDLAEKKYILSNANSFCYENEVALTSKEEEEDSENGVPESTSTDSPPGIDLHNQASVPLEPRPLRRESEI
GPR7 antag: GPR7 receptor antagonists, primary screen, cell-based, fluorescence, single concentration. GPR7-expressing cells, fluorescence antagonist assay. AID 1861, 2009. hit rate 1.1% among 290,000. inhibition, % at 4.4 µM; in the data active means inhibition above about 16%, passing the limit was not always enough;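 further: cells stimulated with the agonist NPW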
CHT block: inhibitors of human choline transporter CHT; High affinity choline transporter 1 (Homo sapiens), Q9GZV3; CHT-expressing cells, membrane potential dye, choline response; stronger effect = lower value; B-score at 10 µM; hit rate 0.86% among 310,000; AID 488975, 2010;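 active means B-score over 3 SD under the library average, and starting fluorescence ratio not unusually high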;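 further: choline stimulus applied at its EC90 after an EC20 pre-addition; B-score computed on integrated fluorescence ratio after choline addition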
CHT PAM: CHT positive allosteric modulators, primary screen, cell-based, membrane potential dye, choline EC20; CHT-expressing cells; stronger effect = higher value; LV-AA mutant CHT in HEK293 cells; B-score at 10 µM; hit rate 0.49% among 310,000;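 active means initial fluorescence not abnormally high and integrated response B-score, plate-corrected, over 3 SD above library mean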
ANO1 block: TMEM16A chloride channel inhibitors, primary screen, cell-based, HTS; hit rate 1.2% among 310,000; HEK293 TMEM16A/YFP iodide influx fluorescence, ionomycin; AID 588511, 2011; normalized B-score (activity score, 25-100; higher = stronger inhibition) at 10 µM; Anoctamin-1 (Mus musculus), Q8BHY3;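 active means ratio plate-corrected score three or more library SD toward inhibition, starting fluorescence score within five deviations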;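 further: score derived from kinetic fluorescence span divided by baseline fluorescence per well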
Each line names hits and unclear results; the compound was inactive in the other large screens. A selection: hits, their analogues and other compounds. The true share with any hit is near 3.7%.

Cc1ccccc1CSCCNC(=S)Nc1ccccc1	none
O=C(Cc1ccccc1F)Nc1ccccc1N1CCCC1	none
CCc1nnc(NS(=O)(=O)c2ccc(NC(=S)NC(=O)/C=C/c3ccccc3)cc2)s1	none
C[N+](C)(C)CCOC(N)=O	TMEM16A act -5.7 (no result: Kir21 inh, GPR7 antag)
CC[C@H](C)[C@H]1O[C@]2(CC[C@@H]1C)C[C@@H]1C[C@@H](CC=C(C)[C@@H](O[C@H]3C[C@H](OC)[C@@H](O[C@H]4C[C@H](OC)[C@@H](O)[C@H](C)O4)[C@H](C)O3)[C@@H](C)C=CC=C3CO[C@@H]4[C@H](O)C(C)=C[C@@H](C(=O)O1)[C@]34O)O2	ANO1 block 25 (no result: Kir21 inh, GPR7 antag)
CC(C)Oc1ccc(CNC(=O)CC(c2ccccc2)c2cc(Cl)ccc2O)cc1 (stereo not drawn)	ANO1 block 100
CCc1c(O)nc(SC2CC(=O)N(c3ccccc3)C2=O)[nH]c1=O (stereo not drawn)	TMEM16A act -29
CN(C)S(=O)(=O)Oc1cccc(C(=O)Nc2ccccc2Cl)c1	none
O=C(C[C@@H]1C/C=C\C[C@@H](Cc2ccc(F)cc2)C(=O)OCCNC1=O)N[C@H](CO)Cc1ccccc1	none (no result: Kir21 inh, GPR7 antag, CHT block, CHT PAM, ANO1 block)
Oc1ccc(C23CCCC2C2(CCCC2)c2ccc(O)cc2O3)c(O)c1 (stereo not drawn)	none (no result: Kir21 inh, GPR7 antag, CHT block, CHT PAM, ANO1 block)
COc1ccc(COC(=O)C2=C(C)NC(=O)NC2c2cc(Br)c(O)c(OC)c2)cc1 (stereo not drawn)	none
Cc1cccc(CS(=O)(=O)c2nnc([C@H](Cc3ccccc3)NC(=O)OC(C)(C)C)o2)c1	Kir21 inh -8.1
CO/N=C/c1ccc(N2CCN(C(=O)c3ccc(Cl)cc3Cl)CC2)c([N+](=O)[O-])c1	ANO1 block 100
COc1ccc(Cc2c3cc(OC)c(OC)cc3cc[n+]2C)cc1OC	CHT PAM 12 (no result: GPR7 antag)
Cc1ccccc1-n1nnnc1SCC(=O)NNC(=O)c1ccc(NC(=O)CC#N)cc1	none (no result: Kir21 inh, GPR7 antag, CHT block, CHT PAM, ANO1 block)
CNc1ccccc1C(C)(C)c1cc(-c2ccc(F)cc2)no1	none
COc1ccc([N+](=O)[O-])c(OC)c1C(=O)NC(=O)Nc1c(F)c(F)c(F)c(F)c1F	none
COc1cccc(C2CC(c3ccccc3OC)n3ncnc3N2)c1 (stereo not drawn)	none
COc1ccc(CN(C)C(=S)Nc2ccc(Cl)cc2)cc1	none
COc1ccc(CN(C)C(=O)CCN(c2ccccc2)S(=O)(=O)c2ccc(C)cc2)c(OC)c1	ANO1 block 25 (no result: GPR7 antag)
CC(C(=O)NC1CCCc2ccccc21)N1CCN(c2ccc(F)cc2)CC1 (stereo not drawn)	none
N#C/C(=N\Nc1ccccc1)C(N)=S	TMEM16A act -16
CC(C)c1ccccc1-n1c(SCc2cc(=O)oc3ccc4ccccc4c23)nnc1-c1cccnc1	none
CCOc1cc2c(cc1O)C(=NOC)CC1C2CCC2(C)C(O)CCC12 (stereo not drawn)	TMEM16A act -6.6 (no result: Kir21 inh, GPR7 antag, CHT block, CHT PAM, ANO1 block)
COc1cc2c(cc1OC)CN(c1ccc(-c3ccccc3OC)nn1)CC2	none
C=CCN=C(NC#N)SCC(=O)c1cccc(OC)c1	ANO1 block 25
CCOC(=O)c1cccnc1SCc1cc(=O)n2ccccc2n1	ANO1 block 25
CCCN(CCC)S(=O)(=O)c1ccc(Cl)c([N+](=O)[O-])c1	GPR7 antag 42.5
CCc1ccc(O)c(CNCCNCc2cc(CC)ccc2O)c1	Kir21 inh -10.9, CHT block -6.82 (no result: GPR7 antag)
CN1C(C(=O)NCc2cccc(Br)c2)CC2Cn3c(nc4cc(Cl)c(Cl)cc43)C21 (stereo not drawn)	TMEM16A act -4.8 (no result: GPR7 antag)
O=C(C1CCN(c2ncnc3c2nc2n3CCCCC2)CC1)N1CCN(c2ccccc2F)CC1	none
CCCCCC1CC(CC(=O)Nc2ccc([N+](=O)[O-])cc2)C(=O)O1 (stereo not drawn)	none
CSc1ccc(CN2CCC(CO)(Cc3ccc(Cl)cc3)CC2)cc1	GPR7 antag 29.9
COc1ccc2nc(C)cc(N3CCN(c4ccccc4)CC3)c2c1	none
COc1cc(C(=O)NS(=O)(=O)c2ccccc2C)ccc1Cc1cn(C)c2ccc(NC(=O)OC3CCCC3)cc12	ANO1 block 100 (no result: TMEM16A act)
COC(=O)c1c(C)[nH]c(C)c1-c1cccc([N+](=O)[O-])c1	TMEM16A act -7.71
Cc1ccc(-n2c(-c3ccccc3)c[n+]3c2CCC3)cc1	none
COC(=O)c1[nH]c2ccc(C)cc2c1NS(=O)(=O)c1ccc(F)cc1	Kir21 inh -5.3
C/C(=N/NC(=O)CNC(=O)c1cccnc1)c1ccc(Cl)c(Cl)c1	none
Cc1cccc(NC(=O)CCNS(=O)(=O)c2ccc3[nH]c(=O)oc3c2)c1	none
COC(=O)c1c(NC(=O)C(=O)NCCCN2CCOCC2)sc2c1CCCC2	Kir21 inh -4.98
Cc1ccc(NC(=O)CN2CCOCC2)cc1C	none
Cc1coc2c(C)c3oc(=O)c(CCC(=O)NCCCn4ccnc4)c(C)c3cc12	none
CCN(CC)CC(O)COC(c1ccccc1)c1ccccc1 (stereo not drawn)	none
Cc1[nH]c2ccccc2c1C(=O)CSC(=S)N1CCCCC1	TMEM16A act -12
O=C(NCC(=O)N1CCN(S(=O)(=O)c2ccccc2F)CC1)c1ccc(Br)o1	none
CCN(CC)c1nc2ccccc2nc1-n1nc(C)cc1C	Kir21 inh -4.3
CNS(=O)(=O)c1cccc(C(=O)OCC(=O)c2cc(C)n(CC3CCCO3)c2C)c1 (stereo not drawn)	none (no result: Kir21 inh, GPR7 antag, CHT block, CHT PAM, ANO1 block)
COc1ccc(-c2csc(NC(=O)CS(=O)(=O)c3ccccc3)n2)cc1	none (no result: GPR7 antag)
Cc1ccc2c(CN3CCN(S(=O)(=O)c4ccccc4C(F)(F)F)CC3)cc(=O)oc2c1C	none (no result: Kir21 inh, GPR7 antag, CHT block, CHT PAM, ANO1 block)
COc1ccc(NC(=S)N2CCN(S(=O)(=O)c3ccccc3)CC2)cc1	none
N#Cc1ccc2[nH]c(CO)c(-c3ccccc3)c2c1	none
CN(C)CCN(C)Cc1ccccc1Sc1cccc2ccccc12	Kir21 inh -7.1
O=C(c1cccc(Cl)c1)C1CCCN(C(=O)c2ccc3c(c2)OCO3)C1 (stereo not drawn)	Kir21 inh -4.8
COc1ccc(S(=O)(=O)CCC(=O)N2c3ccccc3CC2C)cc1 (stereo not drawn)	Kir21 inh -4.6
COC(=O)Cn1c(CN2CCOCC2)nc2c1c(=O)n(C)c(=O)n2C	none
Cn1cc(/C=C2\SC(=O)N(c3ccc(O)cc3)C2=O)c2ccccc21	none
COc1ccc(NC(=O)CNC(c2ccccc2)c2ccccc2)cc1	none
COc1cc2c(cc1OC)CN(c1ccc3ccccc3n1)CC2	Kir21 inh -11
O=C(COC(=O)c1ccccc1C(=O)c1ccccc1)Nc1ccc(SC(F)F)cc1	ANO1 block 100

Screening data as filed in PubChem.
